# Reference: ChEMBL document CHEMBL3988442, “University of Dundee, Small-Polar-MMV Screening Library” (2021)
# For part of these data: Potency and affinity values are given separately.
# Key:
# Set-up in all cases: scale not given: direction of the effect not stated beside the values
# [1] = biological target: Protein translocase subunit SecA (Escherichia coli (strain K12)) (UniProt P10408); assay: Assay to Identify E. coli SecA ATPase Inhibitors; assay type: functional; conditions: 30 µM
# [2] = biological target: T1, Ubiquitin-activating enzyme e1, putative (Leishmania donovani (strain BPK282A1)) (UniProt E9BSI1); assay: Leishmania donovani Ubiquitin Activating Enzyme (LdE1); assay type: functional; conditions: 30 µM
# T1 sequence (whole entry): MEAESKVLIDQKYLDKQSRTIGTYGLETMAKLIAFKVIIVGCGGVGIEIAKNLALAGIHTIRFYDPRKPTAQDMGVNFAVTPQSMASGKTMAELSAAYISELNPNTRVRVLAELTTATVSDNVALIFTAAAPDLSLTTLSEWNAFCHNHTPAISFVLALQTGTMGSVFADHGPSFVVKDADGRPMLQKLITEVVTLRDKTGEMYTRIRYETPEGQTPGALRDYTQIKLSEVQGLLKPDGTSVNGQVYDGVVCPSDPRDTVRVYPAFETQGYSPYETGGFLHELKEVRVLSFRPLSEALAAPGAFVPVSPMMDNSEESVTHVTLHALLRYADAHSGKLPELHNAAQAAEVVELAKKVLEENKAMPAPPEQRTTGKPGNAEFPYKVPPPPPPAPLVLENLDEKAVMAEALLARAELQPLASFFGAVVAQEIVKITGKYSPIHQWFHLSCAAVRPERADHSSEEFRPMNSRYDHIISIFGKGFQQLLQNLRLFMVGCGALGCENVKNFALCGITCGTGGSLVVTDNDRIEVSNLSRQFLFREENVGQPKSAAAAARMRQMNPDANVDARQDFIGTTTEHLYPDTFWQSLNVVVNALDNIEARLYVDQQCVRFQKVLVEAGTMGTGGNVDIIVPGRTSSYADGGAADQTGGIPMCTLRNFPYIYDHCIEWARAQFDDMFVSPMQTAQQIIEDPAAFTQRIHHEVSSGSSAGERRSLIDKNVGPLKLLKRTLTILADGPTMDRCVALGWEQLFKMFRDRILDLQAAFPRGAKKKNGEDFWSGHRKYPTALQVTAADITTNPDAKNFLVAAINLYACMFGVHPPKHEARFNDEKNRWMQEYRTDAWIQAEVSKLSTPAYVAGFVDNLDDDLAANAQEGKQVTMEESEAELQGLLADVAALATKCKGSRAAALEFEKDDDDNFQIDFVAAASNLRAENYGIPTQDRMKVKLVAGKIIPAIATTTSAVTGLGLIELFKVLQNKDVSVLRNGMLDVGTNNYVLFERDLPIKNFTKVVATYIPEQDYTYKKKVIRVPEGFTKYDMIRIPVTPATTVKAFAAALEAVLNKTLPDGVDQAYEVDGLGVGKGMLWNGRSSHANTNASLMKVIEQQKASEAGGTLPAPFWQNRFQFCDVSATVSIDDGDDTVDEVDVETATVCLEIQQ
# [3] = biological target: T2, Aspartate--tRNA(Asp/Asn) ligase (Mycobacterium tuberculosis (strain ATCC 25618 / H37Rv)) (UniProt P9WFW3); assay: Assay for Asp RNA synthetase-1 from Mycobacterium tuberculosis; assay type: functional; conditions: 30 µM; note: in the data most compounds retested in dose-response had high values
# T2 sequence (whole entry): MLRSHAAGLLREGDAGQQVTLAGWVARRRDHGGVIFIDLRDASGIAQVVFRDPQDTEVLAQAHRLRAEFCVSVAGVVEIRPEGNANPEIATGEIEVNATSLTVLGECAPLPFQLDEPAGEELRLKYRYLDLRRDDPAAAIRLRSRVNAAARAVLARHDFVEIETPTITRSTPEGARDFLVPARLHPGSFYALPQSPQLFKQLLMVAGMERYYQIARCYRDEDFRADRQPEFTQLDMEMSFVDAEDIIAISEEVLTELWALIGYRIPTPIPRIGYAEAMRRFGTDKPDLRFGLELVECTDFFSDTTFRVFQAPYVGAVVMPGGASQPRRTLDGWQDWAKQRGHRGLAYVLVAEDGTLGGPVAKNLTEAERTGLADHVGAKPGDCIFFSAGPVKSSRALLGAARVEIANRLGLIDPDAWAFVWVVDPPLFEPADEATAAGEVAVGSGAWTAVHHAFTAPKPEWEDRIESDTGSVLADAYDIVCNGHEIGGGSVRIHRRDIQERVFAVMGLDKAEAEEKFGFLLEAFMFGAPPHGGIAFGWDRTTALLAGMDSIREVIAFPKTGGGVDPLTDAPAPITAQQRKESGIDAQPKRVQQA
# [4] = biological target: Sialic acid-binding Ig-like lectin 9 (Homo sapiens) (UniProt Q9Y336); assay: Hs-Siglec9 ALPHAscreen SOP 20170721; conditions: 10 µM
# Chain of Sialic acid-binding Ig-like lectin 9 (Homo sapiens) (Q9Y336 whole entry): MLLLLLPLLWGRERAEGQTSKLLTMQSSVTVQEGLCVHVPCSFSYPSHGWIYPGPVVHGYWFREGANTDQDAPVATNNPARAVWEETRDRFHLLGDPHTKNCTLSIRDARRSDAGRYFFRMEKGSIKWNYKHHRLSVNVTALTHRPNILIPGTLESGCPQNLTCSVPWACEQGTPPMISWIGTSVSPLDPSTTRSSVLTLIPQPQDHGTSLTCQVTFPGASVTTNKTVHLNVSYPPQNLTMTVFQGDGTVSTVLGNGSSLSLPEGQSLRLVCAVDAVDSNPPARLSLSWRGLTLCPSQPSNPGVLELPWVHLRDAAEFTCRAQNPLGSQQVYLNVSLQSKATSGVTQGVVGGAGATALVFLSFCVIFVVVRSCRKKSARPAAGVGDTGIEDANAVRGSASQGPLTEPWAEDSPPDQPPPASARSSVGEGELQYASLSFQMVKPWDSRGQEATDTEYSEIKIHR
# Trypanosoma cruzi = assay: Trypanosoma cruzi phosphomannomutase and mannose-1-phosphate guanylyltransferase assay; assay type: functional; conditions: 10 µM
# [5] = biological target: T3, Arginase-2, mitochondrial (Homo sapiens) (UniProt P78540); assay: in vitro enzyme assay to detect the production of urea directly proportional to the activity of Arginase II; assay type: functional; conditions: 33.3 µM; note: in the data most compounds retested in dose-response had high values
# T3 sequence (whole entry): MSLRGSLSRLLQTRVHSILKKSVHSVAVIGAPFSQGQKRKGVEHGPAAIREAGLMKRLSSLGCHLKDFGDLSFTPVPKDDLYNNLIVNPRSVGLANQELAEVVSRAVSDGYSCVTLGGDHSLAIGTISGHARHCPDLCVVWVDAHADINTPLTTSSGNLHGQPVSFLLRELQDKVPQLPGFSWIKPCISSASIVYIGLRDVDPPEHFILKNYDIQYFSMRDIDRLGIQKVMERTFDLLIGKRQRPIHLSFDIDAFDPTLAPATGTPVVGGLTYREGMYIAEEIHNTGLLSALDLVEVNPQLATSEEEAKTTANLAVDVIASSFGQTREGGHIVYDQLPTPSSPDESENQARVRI
# [6] = biological target: T4, Proteasome subunit beta (Trypanosoma cruzi) (UniProt O96673); assay: Trypanosoma cruzi proteasome chymotrypsin-like activity (TcProtChymo) assay.; note: in the data most compounds retested in dose-response had high values; assay type: functional; conditions: 9.37 µM
# T4 sequence (whole entry): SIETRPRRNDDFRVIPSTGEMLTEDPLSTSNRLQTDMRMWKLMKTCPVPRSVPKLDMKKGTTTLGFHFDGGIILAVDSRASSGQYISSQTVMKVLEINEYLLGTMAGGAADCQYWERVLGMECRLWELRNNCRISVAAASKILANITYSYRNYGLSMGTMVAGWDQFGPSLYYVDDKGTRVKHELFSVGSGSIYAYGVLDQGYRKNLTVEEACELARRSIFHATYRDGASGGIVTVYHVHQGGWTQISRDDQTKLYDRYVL
# Homo sapiens = species: Homo sapiens; assay: To identify inhibition of the IFN signalling (Jak-Stat) pathway via expression of an eGFP reporter gene under the control of an IFN-stimulated response element (ISRE) containing MxA promoter.; assay type: functional; conditions: 30 µM
# [7] = biological target: Shiga toxin 2 (Escherichia coli O157:H7) (UniProt P09385+P09386); assay: E. coli 0.157:H7 Shiga Toxin SOP - stx2 screening assay; assay type: functional; conditions: 30 µM
# [8] = biological target: T5, Tyrosyl-tRNA synthetase, putative (Trypanosoma cruzi (strain CL Brener)) (UniProt Q4DSP6); assay: Trypanosoma cruzi tyrosyl tRNA synthetase (TcYRS) _High Tyrosine SOP; assay type: functional; conditions: 30 µM; note: in the data most compounds retested in dose-response had high values
# T5 sequence (whole entry): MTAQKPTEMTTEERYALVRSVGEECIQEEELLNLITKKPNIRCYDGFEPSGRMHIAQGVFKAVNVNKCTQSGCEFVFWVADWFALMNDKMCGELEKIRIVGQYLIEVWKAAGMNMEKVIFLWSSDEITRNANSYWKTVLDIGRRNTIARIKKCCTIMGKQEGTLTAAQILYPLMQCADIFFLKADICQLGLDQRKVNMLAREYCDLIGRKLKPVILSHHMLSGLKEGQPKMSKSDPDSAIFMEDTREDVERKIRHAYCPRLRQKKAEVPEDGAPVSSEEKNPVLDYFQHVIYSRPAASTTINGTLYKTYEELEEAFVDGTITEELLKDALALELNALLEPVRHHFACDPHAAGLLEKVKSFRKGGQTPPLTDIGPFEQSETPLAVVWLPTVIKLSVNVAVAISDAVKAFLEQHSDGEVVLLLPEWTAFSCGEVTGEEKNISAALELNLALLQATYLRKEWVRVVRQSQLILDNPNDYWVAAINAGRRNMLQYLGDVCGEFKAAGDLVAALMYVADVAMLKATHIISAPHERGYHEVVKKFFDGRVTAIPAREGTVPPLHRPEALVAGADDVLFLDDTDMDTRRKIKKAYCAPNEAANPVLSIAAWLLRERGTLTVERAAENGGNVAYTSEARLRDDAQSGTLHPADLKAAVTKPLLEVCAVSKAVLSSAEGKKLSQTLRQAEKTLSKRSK
# [9] = biological target: T5, Tyrosyl-tRNA synthetase, putative (Trypanosoma cruzi (strain CL Brener)); assay: Trypanosoma cruzi tyrosyl tRNA synthetase (TcYRS) SOP; assay type: functional; conditions: 30 µM
# [10] = biological target: Chromo domain-containing protein 1 (Saccharomyces cerevisiae (strain ATCC 204508 / S288c) (Baker's yeast)) (UniProt P32657); assay: ScCHD-1 Enzyme Inhibition Assay; assay type: functional; conditions: 30 µM; note: in the data most compounds retested in dose-response had high values
# Chain of Chromo domain-containing protein 1 (Saccharomyces cerevisiae (strain ATCC 204508 / S288c) (Baker's yeast)) (P32657 whole entry, the tested form may be a part): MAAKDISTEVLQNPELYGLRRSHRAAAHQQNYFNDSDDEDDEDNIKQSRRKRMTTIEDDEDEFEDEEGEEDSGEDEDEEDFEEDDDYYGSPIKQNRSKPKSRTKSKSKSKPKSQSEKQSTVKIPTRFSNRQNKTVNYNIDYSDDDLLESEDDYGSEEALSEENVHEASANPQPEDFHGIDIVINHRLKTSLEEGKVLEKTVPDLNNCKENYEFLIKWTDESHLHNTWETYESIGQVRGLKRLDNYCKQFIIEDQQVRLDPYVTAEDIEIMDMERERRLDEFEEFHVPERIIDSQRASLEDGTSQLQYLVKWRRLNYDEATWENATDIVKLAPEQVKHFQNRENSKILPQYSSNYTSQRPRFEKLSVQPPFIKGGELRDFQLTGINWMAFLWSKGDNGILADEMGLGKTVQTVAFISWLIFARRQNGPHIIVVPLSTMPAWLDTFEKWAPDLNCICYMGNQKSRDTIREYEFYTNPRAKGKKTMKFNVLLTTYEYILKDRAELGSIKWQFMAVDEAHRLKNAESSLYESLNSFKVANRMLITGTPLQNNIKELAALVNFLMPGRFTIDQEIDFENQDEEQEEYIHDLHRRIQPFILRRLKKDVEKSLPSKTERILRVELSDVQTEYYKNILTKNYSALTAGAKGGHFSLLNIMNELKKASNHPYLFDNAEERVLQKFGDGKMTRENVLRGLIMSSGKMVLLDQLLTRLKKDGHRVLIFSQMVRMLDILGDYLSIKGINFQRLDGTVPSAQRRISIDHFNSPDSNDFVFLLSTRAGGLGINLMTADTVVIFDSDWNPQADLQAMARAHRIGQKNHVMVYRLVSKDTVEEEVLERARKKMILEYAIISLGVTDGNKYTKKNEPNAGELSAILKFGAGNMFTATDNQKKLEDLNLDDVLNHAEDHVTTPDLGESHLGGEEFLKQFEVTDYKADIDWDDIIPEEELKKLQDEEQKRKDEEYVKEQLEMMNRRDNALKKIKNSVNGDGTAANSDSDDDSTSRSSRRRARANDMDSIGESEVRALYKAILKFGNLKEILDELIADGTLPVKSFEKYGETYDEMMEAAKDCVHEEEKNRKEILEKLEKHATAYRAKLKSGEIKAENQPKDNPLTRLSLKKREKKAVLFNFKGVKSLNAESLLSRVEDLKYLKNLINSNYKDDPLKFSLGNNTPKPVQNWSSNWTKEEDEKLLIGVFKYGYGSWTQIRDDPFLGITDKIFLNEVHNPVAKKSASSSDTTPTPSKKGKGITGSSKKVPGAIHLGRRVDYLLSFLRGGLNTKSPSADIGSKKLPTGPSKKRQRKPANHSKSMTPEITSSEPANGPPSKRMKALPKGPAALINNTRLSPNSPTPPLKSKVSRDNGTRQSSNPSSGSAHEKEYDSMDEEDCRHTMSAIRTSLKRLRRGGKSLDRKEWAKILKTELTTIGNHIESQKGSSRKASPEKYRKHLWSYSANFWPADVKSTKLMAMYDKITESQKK
# Chain of Protein translocase subunit SecA (Escherichia coli (strain K12)) (P10408 whole entry): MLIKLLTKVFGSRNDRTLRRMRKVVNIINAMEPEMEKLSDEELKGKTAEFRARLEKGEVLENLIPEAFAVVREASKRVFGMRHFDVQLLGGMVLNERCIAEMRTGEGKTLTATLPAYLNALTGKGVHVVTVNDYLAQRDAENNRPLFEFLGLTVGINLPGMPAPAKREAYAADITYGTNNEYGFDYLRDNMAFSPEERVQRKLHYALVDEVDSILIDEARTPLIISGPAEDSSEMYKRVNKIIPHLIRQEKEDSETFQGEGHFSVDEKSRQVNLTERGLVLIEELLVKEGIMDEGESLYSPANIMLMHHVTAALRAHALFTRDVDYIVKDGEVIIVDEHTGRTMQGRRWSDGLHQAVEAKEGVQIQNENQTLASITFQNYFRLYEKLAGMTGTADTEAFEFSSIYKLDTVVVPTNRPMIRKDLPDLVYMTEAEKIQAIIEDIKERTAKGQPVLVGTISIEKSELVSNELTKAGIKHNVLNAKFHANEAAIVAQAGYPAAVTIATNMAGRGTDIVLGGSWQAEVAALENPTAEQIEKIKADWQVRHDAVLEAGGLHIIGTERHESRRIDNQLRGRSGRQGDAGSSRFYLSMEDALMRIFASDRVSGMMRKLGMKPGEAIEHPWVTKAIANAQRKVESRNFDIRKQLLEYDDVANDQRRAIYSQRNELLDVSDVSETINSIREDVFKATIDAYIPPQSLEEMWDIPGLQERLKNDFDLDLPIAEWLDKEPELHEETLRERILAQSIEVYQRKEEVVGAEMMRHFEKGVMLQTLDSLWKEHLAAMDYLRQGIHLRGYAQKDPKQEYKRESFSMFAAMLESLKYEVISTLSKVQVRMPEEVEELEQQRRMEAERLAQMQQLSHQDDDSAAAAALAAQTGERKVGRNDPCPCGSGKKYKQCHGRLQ
Compound,Percent Effect [1],Percent Effect [2],Percent Effect [3],Percent Effect [4],Percent Effect (Trypanosoma cruzi),Percent Effect [5],Percent Effect [6],Percent Effect (Homo sapiens),Percent Effect [7],Percent Effect [8],Percent Effect [9],Percent Effect [10]
Cc1cccc(CN2CC[C@H]3[C@H]2CCN3Cc2cnn(C)c2)n1,-6.02%,3.9%,-3.89%,2.88%,0.75%,-0.457%,-2.15%,34%,-8.6%,-1.93%,-10%,1.01%
COc1ccc(C)cc1CC(=O)N1CCN(CC(C)O)CC1 (centres undefined),-3.62%,15.6%,3.12%,6.85%,5.6%,-5.53%,8.07%,0.0446%,-20.5%,4.9%,18.8%,-7.21%
COCCN1C[C@@H]2CN(Cc3cccc(C)n3)C[C@@H]2C1=O,-2.33%,-1.3%,1.39%,0.23%,-24.2%,2.28%,16.1%,1.2%,-2.04%,7.73%,12.5%,-8.2%
COCC(C)NC(=O)c1cn(C(C)(C)C)c2ncccc12 (centres undefined),0.871%,14.7%,4.78%,-9.18%,4.93%,0.443%,18.2%,6.95%,-13.5%,0%,10%,-22.6%
CC[C@H]1NCCC[C@]12CCC(=O)N2Cc1ccncc1,-3.12%,11.7%,0.865%,1.31%,0%,1.37%,-0.772%,-15%,-6.09%,5.8%,15%,-0.792%
O=C1CC[C@H]2[C@H](CCN2Cc2ccccn2)N1CC1CCOCC1,-3.55%,9.09%,-4.23%,-1.65%,-5.63%,2.74%,3.35%,8.69%,-14%,-0.966%,2.5%,-0.494%
COCCN1CCN(Cc2ccncc2)[C@H]2CS(=O)(=O)C[C@H]21,-10.2%,10.8%,-1.29%,17.6%,6.3%,16.4%,5.99%,6.91%,11.1%,4.79%,14.6%,-4.57%
